Measured values published in the supplement of paper PMC9694430.
“And” between values parts separate entries of the source, which are not always exact repeats. Equal values may be shown once.

Key:
Assay in all cases: thermal shift delta Tm vs DMSO control; higher = stronger stabilization (binding)
Conditions in all cases: 12.5 µM; protein concentration 2 µM
LOC_OS04G57630-cb004 = system: LOC_OS04G57630-cb004
How it was run: (§1)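 Rice kinase domain constructs were expressed in E. coli, purified, and tested by differential scanning fluorimetry with compound added in DMSO. Each well of a 96-well plate held 19.5 μl of 2 μM kinase in 100 mM potassium phosphate pH 7.5, 150 mM NaCl, 10% glycerol and 5 × SYPRO Orange, and fluorescence was read from 25°C to 95°C at 0.05°C/s. The melting temperature shift is the mean of triplicates, taken against protein with DMSO alone after Boltzmann fitting.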

LOC_OS05G07850-cb002 = system: LOC_OS05G07850-cb002
How it was run: as §1

LOC_OS05G16824-cb004 = system: LOC_OS05G16824-cb004
How it was run: as §1

LOC_OS05G28520-cb001 = system: LOC_OS05G28520-cb001
How it was run: as §1

LOC_OS05G30820-cb001 = system: LOC_OS05G30820-cb001
How it was run: as §1

LOC_OS05G43570-cb004 = system: LOC_OS05G43570-cb004
How it was run: as §1

LOC_OS06G16330-cb003 = system: LOC_OS06G16330-cb003
Chain of LOC_OS06G16330-cb003 (as listed by the source): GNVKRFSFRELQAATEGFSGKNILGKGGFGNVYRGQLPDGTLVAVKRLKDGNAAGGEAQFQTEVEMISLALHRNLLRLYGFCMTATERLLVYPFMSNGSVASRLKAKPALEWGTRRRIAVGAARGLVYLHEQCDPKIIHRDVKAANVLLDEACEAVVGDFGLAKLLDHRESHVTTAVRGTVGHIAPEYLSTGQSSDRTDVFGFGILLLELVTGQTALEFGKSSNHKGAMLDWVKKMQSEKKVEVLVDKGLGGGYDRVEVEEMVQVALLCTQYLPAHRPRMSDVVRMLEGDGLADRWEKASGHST
How it was run: as §1

LOC_OS06G22820-cb001 = system: T1, LOC_OS06G22820-cb001
T1 sequence (whole entry): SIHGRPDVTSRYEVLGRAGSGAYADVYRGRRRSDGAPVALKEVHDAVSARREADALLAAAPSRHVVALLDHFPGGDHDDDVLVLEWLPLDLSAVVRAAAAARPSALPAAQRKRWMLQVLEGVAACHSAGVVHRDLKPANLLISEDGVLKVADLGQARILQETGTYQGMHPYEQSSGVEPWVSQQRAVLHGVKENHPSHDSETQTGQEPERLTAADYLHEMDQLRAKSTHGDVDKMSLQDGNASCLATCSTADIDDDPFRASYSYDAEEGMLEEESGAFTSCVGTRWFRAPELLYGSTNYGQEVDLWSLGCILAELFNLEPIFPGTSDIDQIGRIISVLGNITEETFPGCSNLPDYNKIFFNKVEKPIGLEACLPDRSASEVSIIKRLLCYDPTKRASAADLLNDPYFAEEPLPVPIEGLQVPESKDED
How it was run: as §1

LOC_OS07G06570-cb004 = system: LOC_OS07G06570-cb004
How it was run: as §1

LOC_OS07G07230-cb001 = system: LOC_OS07G07230-cb001
How it was run: as §1

Structure (SMILES) | thermal shift delta Tm (LOC_OS04G57630-cb004) | thermal shift delta Tm (LOC_OS05G07850-cb002) | thermal shift delta Tm (LOC_OS05G16824-cb004) | thermal shift delta Tm (LOC_OS05G28520-cb001) | thermal shift delta Tm (LOC_OS05G30820-cb001) | thermal shift delta Tm (LOC_OS05G43570-cb004) | thermal shift delta Tm (LOC_OS06G16330-cb003) | thermal shift delta Tm (LOC_OS06G22820-cb001) | thermal shift delta Tm (LOC_OS07G06570-cb004) | thermal shift delta Tm (LOC_OS07G07230-cb001)
Cc1nc(-c2cn3c(n2)-c2ccc(-c4cnn(C(C)(C)C(N)=O)c4)cc2OCC3)n(C(C)C)n1 [Taselisib (GDC 0032)] | 0.16 °C | 0.89 °C | 0.74 °C | 0.19 °C | 0.59 °C | 0.36 °C | -0.08 °C | 0.16 °C | 1.28 °C | 0.87 °C
C=CC(=O)Nc1cccc(Nc2nc(Nc3ccc(N4CCN(C(C)=O)CC4)cc3OC)ncc2C(F)(F)F)c1 [Rociletinib (CO-1686, AVL-301)] | 0.55 °C | 10.2 °C | 4.44 °C | 0.98 °C | 0.73 °C | 0.4 °C | 4.77 °C | 0.68 °C | 1.54 °C | 1.09 °C
CONC(=O)c1ccccc1Nc1cc(Nc2cc(C)nn2C(C)C)ncc1Cl | 0.41 °C | 5.58 °C | 8.82 °C | 0.25 °C | 0.17 °C | 0.39 °C | 6.46 °C | 0.47 °C | 1.77 °C | 0.55 °C
CN1CCN(c2ccc(C(=O)Nc3n[nH]c4ccc(Cc5cc(F)cc(F)c5)cc34)c(NC3CCOCC3)c2)CC1 [Entrectinib (RXDX-101)] | 2.05 °C | 10.2 °C | 5.23 °C | 3.71 °C | 0.38 °C | 0.47 °C | 8.44 °C | 0.27 °C | 0.88 °C | 0.63 °C
C=CCc1ccc(O)c(-c2ccc(O)c(CC=C)c2)c1 [Honokiol] | 0.34 °C | 0.49 °C | 1.45 °C | 0.24 °C | 0.69 °C | 0.62 °C | 0.47 °C | 0.7 °C | 0.49 °C | -0.78 °C
CN(c1ncccc1CNc1nc(Nc2ccc3c(c2)CC(=O)N3)ncc1C(F)(F)F)S(C)(=O)=O | 1.44 °C and 2.05 °C | 8.97 °C and 9.58 °C | 9.12 °C and 9.67 °C | 0.98 °C and 1.52 °C | 4.26 °C and 3.92 °C | 0.77 °C and 0.58 °C | 4.21 °C and 5.5 °C | -0.01 °C and -0.19 °C | 0.81 °C and 1.35 °C | 0.45 °C and 0.44 °C
CC(=O)Nc1nc(C)c(-c2ccc(Cl)c(S(=O)(=O)NCCO)c2)s1 | 0.23 °C | 4.94 °C | 0.69 °C | 0.59 °C | 0.4 °C | 0.87 °C | 0.63 °C | 0.43 °C | 0.81 °C | -0.01 °C
CNC(=O)c1nn(C)c2c1C(C)(C)Cc1cnc(Nc3ccc(N4CCN(C)CC4)cc3)nc1-2 | 3.76 °C | 6.76 °C | 7.67 °C | 4.23 °C | 0.45 °C | 0.22 °C | 4.37 °C | 0.43 °C | 0.26 °C | 0.04 °C
CC(C)CCN1c2nc(Nc3cc(F)c(O)c(F)c3)ncc2N(C)C(=O)C1C (stereo not given) | 1.73 °C | 7.46 °C | 8.92 °C | 1 °C | 1.42 °C | 0.53 °C | 3.47 °C | 1.8 °C | 3.6 °C | 0.37 °C
CNC(=O)c1ccc(C)c(-n2c(C)cc(OCc3ccc(F)cc3F)c(Br)c2=O)c1 | 0.7 °C | 0.4 °C | 0.62 °C | 0.4 °C | 0.44 °C | 0.56 °C | 0.1 °C | 0.38 °C | 0.59 °C | -0.01 °C
CC(C)(C)S(=O)(=O)c1ccc2nccc(Nc3n[nH]c4ccc(F)cc34)c2c1 | 0.34 °C | 2.55 °C | -0.25 °C | -0.33 °C | 0.52 °C | 0.22 °C | 0.6 °C | 0.36 °C | 0.6 °C | 0.92 °C
CC(C)(C)NC(=O)c1cncn1C1CCN(c2ccc(-c3nnc(C(F)(F)F)o3)cn2)CC1 | -0.11 °C | 0.05 °C | 0.92 °C | -0.42 °C | 0.02 °C | -0.06 °C | -0.23 °C | 0.29 °C | 1.08 °C | 0.57 °C
C[C@@H](Oc1cc(-c2cnn(C3CCNCC3)c2)cnc1N)c1c(Cl)ccc(F)c1Cl | 3.33 °C | 9.7 °C | 4.65 °C | 0.26 °C | 0.39 °C | 0.21 °C | 10.8 °C | 0.95 °C | 0.69 °C | 0.31 °C
O=C(c1cccc(Cl)c1F)N1CCN(Cc2cccc(Nc3nccs3)n2)CC1 | 1.01 °C | 7.36 °C | 3.48 °C | 1.87 °C | 0.31 °C | -0.14 °C | 10.8 °C | 0.57 °C | 1.24 °C | 0 °C
Cn1nccc1Nc1nccc(-c2ccn([C@H](CO)c3ccc(Cl)c(F)c3)c(=O)c2)n1 | 0.08 °C | 2.78 °C | -3.01 °C | 1.03 °C | 0.26 °C | 0.16 °C | 0.19 °C | 0.56 °C | 1.22 °C | 0.87 °C
Cc1cc([C@@H](C)Nc2ccccc2C(=O)O)c2nc(N3CCOCC3)cc(=O)n2c1 | 0.31 °C | -0.01 °C | -0.08 °C | 0.3 °C | 0.51 °C | 0.63 °C | -0.44 °C | 0.63 °C | 1.04 °C | -0.17 °C
COC(=O)c1ccc2c(c1)NC(=O)/C2=C(\Nc1ccc(N(C)C(=O)CN2CCN(C)CC2)cc1)c1ccccc1 [Nintedanib (BIBF 1120)] | 1.08 °C | 1.57 °C | 9.2 °C | 0.54 °C | 0.35 °C | 0.43 °C | 0.71 °C | 0.4 °C | 0.96 °C | 0.42 °C
COc1cccc(-n2c(=O)[nH]c3cc(Cl)n(-c4ccc(-c5cccc(OC)c5O)cc4)c3c2=O)c1 | 0.32 °C | -0.83 °C | -0.73 °C | 0.37 °C | 0.41 °C | 0.59 °C | -0.14 °C | 0.65 °C | 1.02 °C | 0.5 °C
CCN1CCN(Cc2ccc(-c3cc4c(N[C@H](C)c5ccccc5)ncnc4[nH]3)cc2)CC1 | 0.95 °C | 5.78 °C | 3.87 °C | 1 °C | 0.48 °C | 0.5 °C | 4.68 °C | 0.76 °C | 1.03 °C | 0.13 °C
Cc1nc(Nc2ncc(C(=O)Nc3c(C)cccc3Cl)s2)cc(N2CCN(CCO)CC2)n1 [Dasatinib] | 2.57 °C | 4.35 °C | 5.06 °C | 1.02 °C | 0.42 °C | 0.75 °C | 1.61 °C | 0.79 °C | 1.03 °C | 1.1 °C
OC1CCC(Oc2cccc3cnc(Nc4ccc5nc[nH]c5c4)nc23)CC1 (stereo not given) | 4.38 °C | 13.5 °C | 18.9 °C | 0.67 °C | 2.88 °C | 1.07 °C | 12.4 °C | 0.29 °C | 1.85 °C | 0.34 °C
CC(C)(C)c1cnc(CSc2cnc(NC(=O)C3CCNCC3)s2)o1 | -0.47 °C | 0.35 °C | -1.08 °C | 0.48 °C | 0.47 °C | 0.31 °C | 0.18 °C | 2.84 °C | 0.7 °C | -0.01 °C
